Reference: PubChem BioAssay (Tox21)
Records with an inconclusive call do not appear. A call without a number means that no potency is given here. Active and inactive are the calls of the source. Calls come from the whole dose curve; as a rule, active = well fitted curve in the direction sought with a large enough effect in the repeat runs; inconclusive = weak or mixed curves; inactive = no such curve, though single readings can be large; an effect the other way counts as inactive or inconclusive.

Experiments:
[1] = qHTS assay to identify aromatase inhibitors - cell viability counter screen (AID 743084); details: MCF-7 aro ERE viability, CellTiter-Fluor, 24 h; series mostly up to 70.3 µM;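 note: cells stimulated with testosterone during compound exposure; nearly all actives have a fitted effect of over 55% in size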
[2] = target: Aryl hydrocarbon receptor (Homo sapiens) (UniProt P35869); experiment: qHTS assay to identify small molecule that activate the aryl hydrocarbon receptor (AhR) signaling pathway (AID 743085); details: HepG2 AhR-luc (HG2L7.5c1), luciferase, 24 h; series mostly up to 70.3 µM; note: nearly all actives have a fitted effect of over 15% in size
Outline: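 Cell line HG2L7.5c1 (human hepatoma, 20× DRE-luc). Plated, 5 h 37C, compound/DMSO added, 24 h 37C. CellTiter-Fluor 30 min 37C → fluorescence; then ONE-Glo 30 min RT → luminescence.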

[3] = qHTS assay to identify small molecule that activate the aryl hydrocarbon receptor (AhR) signaling pathway - cell viability counter screen (AID 743086); details: HepG2-AhR-luc viability, CellTiter-Fluor, 24 h; series mostly up to 70.3 µM; note: nearly all actives have a fitted effect of over 45% in size
Outline: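 HepG2-AhR-luc (HG2L7.5c1) cells, 4000/well, were preincubated 5 h at 37C, exposed to compound in qHTS format for 24 hr at 37C, then given CellTiter-Fluor for 30 min; viability was read as fluorescence in the reporter wells.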
Potency is the fitted concentration of half-maximal effect.

Sequence of Aryl hydrocarbon receptor (Homo sapiens) (P35869 whole entry, looked up): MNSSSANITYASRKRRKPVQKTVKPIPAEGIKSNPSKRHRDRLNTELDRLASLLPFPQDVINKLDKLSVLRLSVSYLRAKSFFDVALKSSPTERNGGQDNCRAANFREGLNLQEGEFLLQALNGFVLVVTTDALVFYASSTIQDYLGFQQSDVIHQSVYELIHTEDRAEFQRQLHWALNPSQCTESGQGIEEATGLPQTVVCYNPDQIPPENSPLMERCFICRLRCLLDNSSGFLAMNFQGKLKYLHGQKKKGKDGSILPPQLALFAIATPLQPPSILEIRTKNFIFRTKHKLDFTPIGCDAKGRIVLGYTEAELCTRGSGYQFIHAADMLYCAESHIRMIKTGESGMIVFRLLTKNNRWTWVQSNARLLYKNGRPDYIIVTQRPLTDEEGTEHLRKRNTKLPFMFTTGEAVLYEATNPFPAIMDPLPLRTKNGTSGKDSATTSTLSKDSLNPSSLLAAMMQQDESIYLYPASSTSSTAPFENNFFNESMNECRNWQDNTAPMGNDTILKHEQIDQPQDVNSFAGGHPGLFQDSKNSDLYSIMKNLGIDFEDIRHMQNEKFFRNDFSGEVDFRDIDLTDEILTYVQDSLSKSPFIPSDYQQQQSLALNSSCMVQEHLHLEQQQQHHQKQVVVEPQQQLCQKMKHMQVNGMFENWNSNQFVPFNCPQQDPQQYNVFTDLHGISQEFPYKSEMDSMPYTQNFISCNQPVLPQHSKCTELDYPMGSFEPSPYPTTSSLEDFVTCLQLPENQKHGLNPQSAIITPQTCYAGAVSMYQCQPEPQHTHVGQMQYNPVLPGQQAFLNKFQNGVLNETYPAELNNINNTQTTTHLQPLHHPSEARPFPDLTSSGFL

Compound | Potency [1] | Potency [2] | Potency [3]
COC1[C@@H](O[C@@H]2O[C@H](C)[C@@H](O[C@H]3C[C@@](C)(O)[C@H](OC(=O)CC(C)C)[C@H](C)O3)[C@H](N(C)C)[C@H]2O)[C@@H](CC=O)C[C@@H](C)[C@@H](O)/C=C/C=C/C[C@@H](C)OC(=O)C[C@H]1OC(C)=O (stereo partly specified) | inactive | inactive | inactive
COc1cc2c(cc1OC)[C@@H](Cc1cc(OC)c(OC)c(OC)c1)[N+](C)(CCCOC(=O)CC/C=C/CCC(=O)OCCC[N+]1(C)CCc3cc(OC)c(OC)cc3[C@H]1Cc1cc(OC)c(OC)c(OC)c1)CC2 (stereo partly specified) | inactive | – | –
CC(=O)Oc1cc(C(F)(F)F)ccc1C(=O)O | inactive | inactive | –
CC/C=C\C/C=C\C/C=C\C/C=C\C/C=C\CCCC(=O)O | inactive | inactive | –
CCCOC(=O)c1ccccc1O | inactive | inactive | inactive
CCC1OC(=O)C[C@@H](O)[C@H](C)[C@@H](O[C@@H]2O[C@H](C)C[C@H](N(C)C)[C@H]2O)[C@@H](CC=O)C[C@@H](C)C(=O)/C=C/[C@]2(C)OC2C1C (stereo partly specified) | 21.1 µM (active) | inactive | 21.1 µM (active)
CO[C@H](C(=O)[C@@H](O)[C@@H](C)O)C1Cc2cc3cc(O[C@H]4C[C@@H](O[C@H]5C[C@@H](O)[C@H](O)[C@@H](C)O5)[C@@H](O)[C@@H](C)O4)c(C)c(O)c3c(O)c2C(=O)[C@H]1O[C@H]1C[C@@H](O[C@H]2C[C@@H](O[C@H]3C[C@](C)(O)[C@H](O)[C@@H](C)O3)[C@H](O)[C@@H](C)O2)[C@H](O)[C@@H](C)O1 (stereo partly specified) | inactive | 0.237 µM (active) | –
